From the supplement of paper PMC11732987, “Enantioselective OTUD7B fragment discovery through chemoproteomics screening and high-throughput optimisation” (Communications Chemistry, 2025)

Columns and labels:
Assay in all cases: log2 ratio of Biotin-Ahx-Ub-VS probe labelling (fragment/DMSO); higher = less target engagement (more negative = stronger competition), active = hit call of the paper (q ≤ 0.05, log2 ratio ≤ -1)
Conditions in all cases: compound concentration: 200 uM; treatment time: 3 h
[1] = target: USP9X (UniProt Q93008)
Method in brief: (§1)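 Fragment (200 µM) or vehicle was incubated for 3 h with triplicate HEK293T lysate samples of 495 µg, which were then treated with Biotin-Ahx-Ub-VS at 0.5 µM final for 1 h. Labelled DUBs were enriched on NeutrAvidin, digested with LysC and trypsin, and analysed by diaPASEF LC-MS/MS. Values are average log2 fragment/vehicle ratios from an unpaired t-test on global-median-normalised Spectronaut label-free quantities, using proteins with ≥2 unique peptides.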

[2] = target: UniProt O00487
Method in brief: as §1

[3] = target: UniProt O00507
Method in brief: as §1

[4] = target: UniProt P51784
Method in brief: as §1

[5] = target: T1, UniProt Q5T2D3
T1 sequence (whole entry): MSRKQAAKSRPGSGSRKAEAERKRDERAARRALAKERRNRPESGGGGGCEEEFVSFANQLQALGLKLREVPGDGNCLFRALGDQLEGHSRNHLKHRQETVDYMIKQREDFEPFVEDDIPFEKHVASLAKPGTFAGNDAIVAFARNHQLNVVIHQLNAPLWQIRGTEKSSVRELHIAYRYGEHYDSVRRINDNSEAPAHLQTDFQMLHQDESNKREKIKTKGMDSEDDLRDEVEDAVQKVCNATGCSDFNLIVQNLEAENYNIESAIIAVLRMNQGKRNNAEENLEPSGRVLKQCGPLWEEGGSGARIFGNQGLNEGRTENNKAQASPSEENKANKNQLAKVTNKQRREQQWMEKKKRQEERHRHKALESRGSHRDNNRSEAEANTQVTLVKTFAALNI
Method in brief: as §1

[6] = target: T2, UniProt Q8TE49
T2 sequence (whole entry): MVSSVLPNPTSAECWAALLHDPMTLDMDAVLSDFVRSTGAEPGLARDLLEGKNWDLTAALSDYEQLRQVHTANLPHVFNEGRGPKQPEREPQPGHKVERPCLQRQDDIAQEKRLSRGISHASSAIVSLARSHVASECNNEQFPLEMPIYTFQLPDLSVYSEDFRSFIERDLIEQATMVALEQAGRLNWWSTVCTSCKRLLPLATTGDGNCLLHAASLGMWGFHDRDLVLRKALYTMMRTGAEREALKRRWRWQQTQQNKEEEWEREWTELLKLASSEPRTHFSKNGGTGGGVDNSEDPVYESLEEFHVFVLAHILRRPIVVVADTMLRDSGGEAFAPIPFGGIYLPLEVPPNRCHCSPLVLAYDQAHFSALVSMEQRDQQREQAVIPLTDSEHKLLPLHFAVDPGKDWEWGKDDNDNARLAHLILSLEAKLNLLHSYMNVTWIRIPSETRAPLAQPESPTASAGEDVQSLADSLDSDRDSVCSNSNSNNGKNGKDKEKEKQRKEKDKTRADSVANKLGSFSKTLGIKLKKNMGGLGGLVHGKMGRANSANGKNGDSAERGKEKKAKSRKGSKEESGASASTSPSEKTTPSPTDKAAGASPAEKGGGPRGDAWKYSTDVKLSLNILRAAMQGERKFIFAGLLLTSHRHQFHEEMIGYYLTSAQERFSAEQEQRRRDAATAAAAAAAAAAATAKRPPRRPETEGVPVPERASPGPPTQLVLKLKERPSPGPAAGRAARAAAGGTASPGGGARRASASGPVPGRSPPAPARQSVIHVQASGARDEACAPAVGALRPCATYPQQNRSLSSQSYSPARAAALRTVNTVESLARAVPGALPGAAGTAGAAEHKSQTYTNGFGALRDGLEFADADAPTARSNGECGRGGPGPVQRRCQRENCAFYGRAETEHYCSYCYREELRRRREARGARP
Method in brief: as §1

[7] = target: T3, UniProt Q9P2H5
T3 sequence (whole entry): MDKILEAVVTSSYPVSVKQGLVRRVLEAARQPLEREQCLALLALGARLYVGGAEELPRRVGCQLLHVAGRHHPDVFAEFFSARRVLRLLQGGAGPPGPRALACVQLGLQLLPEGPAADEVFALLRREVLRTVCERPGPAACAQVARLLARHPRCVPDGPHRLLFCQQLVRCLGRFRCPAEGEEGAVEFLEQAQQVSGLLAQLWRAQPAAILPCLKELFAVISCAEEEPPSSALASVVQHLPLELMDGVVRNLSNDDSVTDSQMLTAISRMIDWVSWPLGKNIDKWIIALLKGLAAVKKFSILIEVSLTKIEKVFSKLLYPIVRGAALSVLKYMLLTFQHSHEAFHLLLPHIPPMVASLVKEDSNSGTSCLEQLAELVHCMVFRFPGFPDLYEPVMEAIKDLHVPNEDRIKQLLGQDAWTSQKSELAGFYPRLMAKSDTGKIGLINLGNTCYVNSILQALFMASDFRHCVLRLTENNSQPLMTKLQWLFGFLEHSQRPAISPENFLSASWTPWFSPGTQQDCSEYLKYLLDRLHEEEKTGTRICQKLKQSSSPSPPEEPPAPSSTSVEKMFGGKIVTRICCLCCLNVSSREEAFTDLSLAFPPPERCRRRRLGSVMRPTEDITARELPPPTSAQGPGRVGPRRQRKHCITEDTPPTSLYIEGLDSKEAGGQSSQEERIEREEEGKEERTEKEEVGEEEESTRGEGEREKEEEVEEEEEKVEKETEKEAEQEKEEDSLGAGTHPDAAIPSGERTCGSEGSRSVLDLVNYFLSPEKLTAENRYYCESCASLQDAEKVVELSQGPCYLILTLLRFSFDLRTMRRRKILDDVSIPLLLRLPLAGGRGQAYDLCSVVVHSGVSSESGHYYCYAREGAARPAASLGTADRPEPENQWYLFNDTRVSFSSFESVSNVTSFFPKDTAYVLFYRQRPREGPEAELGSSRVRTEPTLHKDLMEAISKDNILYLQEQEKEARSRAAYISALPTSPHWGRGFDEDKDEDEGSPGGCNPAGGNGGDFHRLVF
Method in brief: as §1

[8] = target: T4, UniProt Q9UGI0
T4 sequence (whole entry): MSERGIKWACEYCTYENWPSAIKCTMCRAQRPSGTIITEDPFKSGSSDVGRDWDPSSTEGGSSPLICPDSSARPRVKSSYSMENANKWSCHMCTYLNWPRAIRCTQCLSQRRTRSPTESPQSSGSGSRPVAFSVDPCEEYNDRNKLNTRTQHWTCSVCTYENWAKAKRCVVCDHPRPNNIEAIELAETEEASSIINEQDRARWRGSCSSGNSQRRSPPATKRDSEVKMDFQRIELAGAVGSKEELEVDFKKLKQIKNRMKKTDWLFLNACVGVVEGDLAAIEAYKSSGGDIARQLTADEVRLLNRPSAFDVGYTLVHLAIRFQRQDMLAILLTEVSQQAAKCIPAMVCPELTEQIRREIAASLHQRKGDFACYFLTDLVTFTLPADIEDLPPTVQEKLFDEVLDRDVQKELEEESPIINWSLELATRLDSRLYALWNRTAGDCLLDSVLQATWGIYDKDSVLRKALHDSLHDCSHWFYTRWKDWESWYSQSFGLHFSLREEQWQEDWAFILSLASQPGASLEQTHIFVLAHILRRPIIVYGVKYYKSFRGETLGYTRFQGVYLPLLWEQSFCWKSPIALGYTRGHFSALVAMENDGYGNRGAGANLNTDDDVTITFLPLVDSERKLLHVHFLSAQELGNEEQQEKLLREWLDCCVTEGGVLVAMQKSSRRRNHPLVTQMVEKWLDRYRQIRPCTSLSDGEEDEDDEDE
Method in brief: as §1

[9] = target: T5, YOD1 (UniProt Q5VVQ6)
T5 sequence (whole entry): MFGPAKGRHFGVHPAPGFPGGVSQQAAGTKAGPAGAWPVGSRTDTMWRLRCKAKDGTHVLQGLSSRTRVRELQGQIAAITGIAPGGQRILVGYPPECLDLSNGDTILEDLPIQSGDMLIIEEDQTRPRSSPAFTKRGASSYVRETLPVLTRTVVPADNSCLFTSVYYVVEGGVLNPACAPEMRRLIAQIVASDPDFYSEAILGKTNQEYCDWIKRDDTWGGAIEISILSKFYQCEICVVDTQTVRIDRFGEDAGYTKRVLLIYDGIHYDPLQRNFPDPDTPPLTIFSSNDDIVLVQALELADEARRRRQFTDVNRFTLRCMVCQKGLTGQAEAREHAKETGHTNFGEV
Method in brief: as §1

Measured: log2 ratio of Biotin-Ahx-Ub-VS probe labelling

Chain of UniProt P51784 (P51784 whole entry): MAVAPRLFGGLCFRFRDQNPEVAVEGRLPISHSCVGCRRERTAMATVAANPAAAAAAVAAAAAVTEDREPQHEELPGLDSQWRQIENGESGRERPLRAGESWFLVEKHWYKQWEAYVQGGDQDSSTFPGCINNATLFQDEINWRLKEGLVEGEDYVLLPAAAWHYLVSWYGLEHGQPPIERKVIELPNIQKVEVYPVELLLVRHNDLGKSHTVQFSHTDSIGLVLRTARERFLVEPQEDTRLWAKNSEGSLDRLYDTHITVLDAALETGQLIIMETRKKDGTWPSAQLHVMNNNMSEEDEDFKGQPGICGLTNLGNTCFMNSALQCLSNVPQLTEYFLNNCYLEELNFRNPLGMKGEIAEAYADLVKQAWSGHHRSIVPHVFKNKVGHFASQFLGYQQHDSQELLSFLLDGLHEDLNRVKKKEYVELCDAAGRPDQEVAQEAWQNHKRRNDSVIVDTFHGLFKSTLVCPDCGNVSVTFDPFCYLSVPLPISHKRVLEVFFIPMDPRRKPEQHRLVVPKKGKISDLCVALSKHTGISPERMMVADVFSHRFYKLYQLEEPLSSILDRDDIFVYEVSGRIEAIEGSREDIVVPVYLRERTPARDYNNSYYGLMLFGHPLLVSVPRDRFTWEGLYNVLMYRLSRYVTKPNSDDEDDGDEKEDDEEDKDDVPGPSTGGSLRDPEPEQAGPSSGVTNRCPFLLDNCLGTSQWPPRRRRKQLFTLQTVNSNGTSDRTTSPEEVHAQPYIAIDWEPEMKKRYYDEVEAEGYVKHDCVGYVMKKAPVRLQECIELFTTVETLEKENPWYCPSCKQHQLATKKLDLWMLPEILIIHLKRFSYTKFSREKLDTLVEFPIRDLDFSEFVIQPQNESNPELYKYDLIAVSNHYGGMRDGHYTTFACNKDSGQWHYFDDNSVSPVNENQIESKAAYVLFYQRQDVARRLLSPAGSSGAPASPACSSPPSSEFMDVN
Chain of USP9X (Q93008 whole entry, the tested form may be a part): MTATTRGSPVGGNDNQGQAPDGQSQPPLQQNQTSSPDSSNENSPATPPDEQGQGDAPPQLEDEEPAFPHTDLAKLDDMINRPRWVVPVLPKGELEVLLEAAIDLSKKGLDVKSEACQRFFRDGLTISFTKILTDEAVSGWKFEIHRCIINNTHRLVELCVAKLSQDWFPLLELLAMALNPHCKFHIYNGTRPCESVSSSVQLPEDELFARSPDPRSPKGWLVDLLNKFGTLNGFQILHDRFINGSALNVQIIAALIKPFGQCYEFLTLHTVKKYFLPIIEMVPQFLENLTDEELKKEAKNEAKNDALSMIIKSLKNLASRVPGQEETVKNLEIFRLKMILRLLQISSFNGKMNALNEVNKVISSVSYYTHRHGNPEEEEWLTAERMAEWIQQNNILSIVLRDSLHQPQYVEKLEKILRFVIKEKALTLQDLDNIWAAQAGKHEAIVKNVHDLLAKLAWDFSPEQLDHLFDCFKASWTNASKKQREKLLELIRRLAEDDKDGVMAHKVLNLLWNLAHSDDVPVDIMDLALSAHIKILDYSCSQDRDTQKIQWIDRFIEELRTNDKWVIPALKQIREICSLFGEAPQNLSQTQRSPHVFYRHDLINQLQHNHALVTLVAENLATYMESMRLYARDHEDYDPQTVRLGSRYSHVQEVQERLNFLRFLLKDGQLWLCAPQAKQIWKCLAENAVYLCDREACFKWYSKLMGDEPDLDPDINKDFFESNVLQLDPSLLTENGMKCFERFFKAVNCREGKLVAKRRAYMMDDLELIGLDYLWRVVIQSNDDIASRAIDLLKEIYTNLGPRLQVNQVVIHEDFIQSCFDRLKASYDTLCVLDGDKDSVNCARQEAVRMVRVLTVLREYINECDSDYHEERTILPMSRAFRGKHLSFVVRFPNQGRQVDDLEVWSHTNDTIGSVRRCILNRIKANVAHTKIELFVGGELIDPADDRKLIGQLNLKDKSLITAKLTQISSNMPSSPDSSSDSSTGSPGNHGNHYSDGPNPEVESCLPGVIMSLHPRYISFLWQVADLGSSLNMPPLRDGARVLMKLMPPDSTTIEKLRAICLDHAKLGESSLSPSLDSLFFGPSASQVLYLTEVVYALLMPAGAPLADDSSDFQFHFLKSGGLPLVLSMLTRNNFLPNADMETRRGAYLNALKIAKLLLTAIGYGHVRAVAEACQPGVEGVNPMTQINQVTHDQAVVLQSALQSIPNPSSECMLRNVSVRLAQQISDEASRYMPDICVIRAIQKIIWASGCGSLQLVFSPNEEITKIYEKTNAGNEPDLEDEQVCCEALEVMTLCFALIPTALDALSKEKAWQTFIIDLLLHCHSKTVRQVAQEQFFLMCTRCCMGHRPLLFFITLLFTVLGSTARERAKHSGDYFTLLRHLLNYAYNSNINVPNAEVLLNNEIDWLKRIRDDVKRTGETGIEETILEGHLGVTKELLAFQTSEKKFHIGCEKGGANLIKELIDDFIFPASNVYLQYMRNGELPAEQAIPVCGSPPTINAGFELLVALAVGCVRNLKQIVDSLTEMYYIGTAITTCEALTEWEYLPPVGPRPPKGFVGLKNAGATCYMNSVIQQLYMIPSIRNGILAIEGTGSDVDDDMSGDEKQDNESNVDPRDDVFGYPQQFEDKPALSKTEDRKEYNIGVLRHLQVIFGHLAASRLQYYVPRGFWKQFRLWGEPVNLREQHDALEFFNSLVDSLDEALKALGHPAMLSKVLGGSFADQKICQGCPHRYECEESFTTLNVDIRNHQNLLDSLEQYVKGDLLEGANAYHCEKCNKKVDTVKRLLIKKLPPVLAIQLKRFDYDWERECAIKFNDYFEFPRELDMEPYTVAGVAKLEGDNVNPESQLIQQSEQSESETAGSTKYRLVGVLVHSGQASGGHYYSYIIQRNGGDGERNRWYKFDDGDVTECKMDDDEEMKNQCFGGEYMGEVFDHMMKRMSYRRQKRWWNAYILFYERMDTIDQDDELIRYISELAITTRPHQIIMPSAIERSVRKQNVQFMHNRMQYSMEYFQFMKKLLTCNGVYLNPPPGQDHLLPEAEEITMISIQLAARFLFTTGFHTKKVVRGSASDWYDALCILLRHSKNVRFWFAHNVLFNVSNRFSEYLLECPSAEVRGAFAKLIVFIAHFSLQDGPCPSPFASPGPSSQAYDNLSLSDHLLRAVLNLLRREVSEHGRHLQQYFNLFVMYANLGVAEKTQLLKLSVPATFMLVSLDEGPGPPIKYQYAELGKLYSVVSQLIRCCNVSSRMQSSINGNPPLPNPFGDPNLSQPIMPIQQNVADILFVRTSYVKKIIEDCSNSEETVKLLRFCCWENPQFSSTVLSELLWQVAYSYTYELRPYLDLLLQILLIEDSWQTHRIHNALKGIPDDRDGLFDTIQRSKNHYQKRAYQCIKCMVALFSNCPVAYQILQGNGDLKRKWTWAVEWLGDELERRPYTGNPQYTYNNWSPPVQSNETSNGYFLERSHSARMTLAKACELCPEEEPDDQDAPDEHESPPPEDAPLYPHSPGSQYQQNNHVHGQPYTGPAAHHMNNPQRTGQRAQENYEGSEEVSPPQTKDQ
Chain of UniProt O00487 (O00487 whole entry): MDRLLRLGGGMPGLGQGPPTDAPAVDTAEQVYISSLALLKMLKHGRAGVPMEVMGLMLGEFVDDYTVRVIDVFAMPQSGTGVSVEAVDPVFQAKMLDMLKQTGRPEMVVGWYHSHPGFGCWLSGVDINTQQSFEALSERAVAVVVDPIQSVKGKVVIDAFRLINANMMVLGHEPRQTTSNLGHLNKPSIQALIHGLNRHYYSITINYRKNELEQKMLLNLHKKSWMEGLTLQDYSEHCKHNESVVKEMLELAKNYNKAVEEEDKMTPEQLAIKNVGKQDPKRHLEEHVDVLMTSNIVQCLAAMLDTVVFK

O=C(CCl)N1CCOC(CCc2ccccc2)C1 (centres undefined)
inactive: [1] -0.43 | [2] -0.235 | [3] -0.798 | [4] -0.097 | [5] -0.306 | [6] -0.84 | [7] -0.236 | [8] -0.876 | [9] -0.418
